# Measurements: ChEMBL document CHEMBL4513146, “CO-ADD screening of Karazin Kharkiv National University (Ukraine) compounds”
# Entries with a potency or affinity are not part of this list.
# Tested on: Cryptococcus neoformans
# Conditions: Concentration 32 ug.mL-1; ASSAY_TEST Inhibition of Fungal Growth; detection method Resazurin; Absorption (OD600-OD570); plate type 384well; NBS; CORNING #3640
row,SMILES,Inhibition [%]
1,CCCCc1ccc(NC(=O)Cn2nc3ccc(C(=O)Nc4ccc(OC)cc4)cn3c2=O)cc1,-8.8
2,Cc1ccc(-n2ccn3c(SCC(N)=O)nnc3c2=O)cc1C,-10.4
3,COc1ccc(CN(c2ccc(F)cc2)S(=O)(=O)c2ccc3nnc(C)n3c2)cc1F,-6.58
4,Cc1cc2nn(CC(=O)Nc3ccc(C)c(F)c3)c(=O)n2c(Nc2ccc(C)c(F)c2)n1,-10.18
5,CCOc1ccc(NC(=O)Cn2nc3c4c5c(sc4ncn3c2=O)CCCC5)cc1,-9.01
6,Cc1nnc2ccc(S(=O)(=O)N(Cc3ccccc3Cl)c3ccc(F)cc3)cn12,-2.96
7,COc1ccc(NC(=O)Cn2nc3cc(C)nc(Nc4ccc(F)c(C)c4)n3c2=O)cc1,-7.34
8,COc1ccc(OC)c(NC(=O)Cn2nc3ccc(SCc4ccc(Cl)cc4)nn3c2=O)c1,-22.41
9,CN(C)C(=O)CSc1nnc2c(=O)n(-c3ccc(F)cc3)ccn12,-5.4
10,O=S(=O)(Nc1ccc2c(c1)OCCO2)c1ccc2nncn2c1,-7.84
11,COc1cc(NC(=O)Cn2nc3ccc(SCc4ccc(Cl)cc4)nn3c2=O)cc(OC)c1,-31.85
12,CCCCOc1ccc(-c2cc3c4nnc(SCC(=O)N(CC)c5ccccc5)n4ccn3n2)cc1,-16.28
13,Cc1ccc(Oc2nccn3c(=O)n(CC(=O)NCc4ccccc4Cl)nc23)cc1,-7.33
14,Cc1cc2nn(CC(=O)Nc3ccccc3F)c(=O)n2c(Nc2ccc(F)c(C)c2)n1,-5.54
15,COc1ccccc1-n1ccn2c(SCC(=O)Nc3ccc(C)cc3Cl)nnc2c1=O,-11.35
16,CCOc1ccc(-n2ccn3c(SCC#N)nnc3c2=O)cc1,-3.42
17,O=C(Cn1nc2c3cc(-c4ccc(Cl)cc4)nn3ccn2c1=O)N1CCN(c2ccccc2)CC1,-23.41
18,CCc1ccc(N(Cc2ccc(C)cc2)S(=O)(=O)c2cccn3cnnc23)cc1,-5.61
19,COc1ccc(CCn2c(=O)c3sccc3n3c(=O)n(Cc4ccc(F)cc4)nc23)cc1OC,-31.44
20,COc1ccc(Cl)cc1NC(=O)Cn1nc2ccc(Sc3ccccc3)nn2c1=O,-15.66

row,SMILES,Inhibition [%]
1,Cc1ccc(C)c(NC(=O)Cn2nc3c(SCc4ccc(Cl)cc4)nccn3c2=O)c1,-22.73
2,COc1ccc(NC(=O)Cn2nc3ccc(SCc4ccc(Cl)cc4)nn3c2=O)cc1Cl,-13.55
3,CCc1nnc2c(S(=O)(=O)N(Cc3cccc(F)c3)c3ccc(F)cc3)cccn12,-2.23
4,CCCc1nnc2c(=O)n(CC(=O)Nc3ccc(Cl)c(Cl)c3)c3ccccc3n12,-14.21
5,Cc1ccc(NC(=O)Cn2nc3ccc(SC(C)(C)C)nn3c2=O)cc1Cl,-28.11
6,CCOC(=O)c1ccccc1NC(=O)Cn1nc2c(Oc3cccc(OC)c3)nccn2c1=O,-5.16
7,O=C(Cn1nc2ccc(SCc3ccc(Cl)cc3)nn2c1=O)Nc1ccccc1C(F)(F)F,-11.3
8,Cc1ccccc1CN(c1ccc(Cl)cc1)S(=O)(=O)c1cccn2c(C)nnc12,-9.98
9,CCc1ccc(N(Cc2ccc(C)cc2)S(=O)(=O)c2cccn3c(C)nnc23)cc1,-6.65
10,COc1ccc(-n2ccn3c(=O)n(Cc4cc(C)ccc4C)nc3c2=O)cc1Cl,-5.13
11,O=C(CSc1nc2ccccc2n2cnnc12)Nc1ccc2c(c1)OCCO2,-3.4
12,CCOC(=O)c1ccc(NC(=O)Cn2nc3ccc(SC(C)(C)C)nn3c2=O)cc1,-37.99
13,Cc1c(Cl)cccc1-n1ccn2c(=O)n(Cc3cccc(F)c3)nc2c1=O,-17.54
14,Cc1ccc(NC(=O)Cn2nc3c(Sc4cccc(F)c4)nccn3c2=O)cc1F,-11.09
15,Cc1cc(Br)ccc1NC(=O)Cn1nc2c(Sc3cccc(F)c3)nccn2c1=O,-9.53
16,COC(=O)c1ccc(NC(=O)Cn2nc3nc(N4CCCCCC4)ccn3c2=O)cc1,-8.37
17,COc1ccc(-c2cc3c4nn(CC(=O)Nc5cc(C)cc(C)c5)c(=O)n4ccn3n2)cc1,-4.71
18,Cc1cc(C)cc(Nc2nc(C)cc3nn(CC(=O)NC4CCCCC4)c(=O)n23)c1,-8.46
19,CC(C)NC(=O)CCn1c(=O)c2ccccc2n2c(=O)n(CC#N)nc12,-13.64
